# Measurements as given in PubChem BioAssay (NCATS).
# Inconclusive results are not listed. Active and inactive are the calls of the source. Calls come from the whole dose curve; as a rule, active = well fitted curve in the direction sought with a large enough effect; inconclusive = small, poorly fitted or top-dose-only effect, or another doubt; inactive = no such curve, though single readings can be large; an effect the other way counts as inactive or inconclusive.
# Legend:
# [1] = Viability qHTS for spleen associated tyrosine kinase inhibitor (SYKi) drug resistant MV4-11 cells (AID 1963824); note: nearly all actives have a fitted effect of over 35% in size; note: potency is the fitted concentration of half-maximal effect
# Outline: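 SYK-inhibitor-resistant MV4-11 AML cells were seeded at 500 per well onto compound and cultured 72 hours (37 °C, 5% CO2). CellTiter-Glo was then added, and after 10 min at room temperature, luminescence gave viability.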
# [2] = Cellular viability qHTS for adrenocortical cancer (ACC) cell line NCI-H295R (AID 1963990); note: nearly all actives have a fitted effect of over 60% in size; note: potency is the fitted concentration of half-maximal effect
# Outline: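 IC50 and maximal efficacy derive from four-parameter logistic modelling of titration curves, with reads scaled between DMSO-only wells (0%) and doxorubicin hydrochloride (100% inhibition). Compounds spanned up to 46 uM over 48 h.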
# [3] = Quantitative highthroughput screen to assess conditional lethalithy of NOMO1 cells grown in RPMI1640 with untreated serum (RPMI+s) (AID 1963876); note: nearly all actives have a fitted effect of over 35% in size
# Outline: (§1)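 Each medium arm—HPLM with 10% dialyzed FBS, or RPMI1640 with 5 mM glucose and 10% untreated or dialyzed FBS—was screened against an 11-point, 3-fold compound titration for 48 h at 37 °C, with CellTiter-Glo luminescence as endpoint.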
# [4] = Quantitative highthroughput screen to assess conditional lethalithy of NOMO1 cells grown in RPMI1640 with dialyzed fetal bovine serum (RPMI+ds) (AID 1963877); note: series mostly up to about 46 µM; nearly all actives have a fitted effect of over 30% in size
# Outline: as §1
smiles,measurement,setting,value
COC(=O)C1=C(C)NC(C)=C(C(=O)OC(C)(C)CN(C)CCC(c2ccccc2)c2ccccc2)C1c1cccc([N+](=O)[O-])c1 (stereo not drawn),Potency,[1],9.44 µM (active)
same,Potency,[2],20.6 µM (active)
O=c1[nH]sc2cc(Cl)ccc12,Potency,[1],inactive
same,Potency,[2],3.26 µM (active)
Cc1ccc2nc(N)[nH]c(=O)c2c1Sc1ccncc1,Potency,[1],4.61 µM (active)
same,Potency,[2],inactive
CN[C@@H](C)C(=O)N[C@H](C(=O)N1CCC[C@H]1C(=O)Nc1snnc1-c1ccccc1)C1CCCCC1,Potency,[1],0.132 µM (active)
same,Potency,[2],inactive
CCO[C@@H]1O[C@H](C(COCc2ccccc2)OCc2ccccc2)[C@H](OCc2ccccc2)[C@H]1O (stereo partly drawn),Potency,[1],11.9 µM (active)
same,Potency,[2],23.1 µM (active)
COc1cc2ncnc(Nc3cccc(Cl)c3F)c2cc1OC(=O)N1CCN(C)C[C@H]1C,Potency,[1],7.31 µM (active)
same,Potency,[2],inactive
CC/C(=C(/c1ccc(/C=C/C(=O)O)cc1)c1ccc2[nH]ncc2c1)c1ccc(F)cc1Cl,Potency,[1],16.6 µM (active)
same,Potency,[2],15.8 µM (active)
COc1cc2ncnc(Nc3ccc(F)c(Cl)c3)c2cc1NC(=O)C=CCN1CCCCC1,Potency,[3],inactive
same,Potency,[4],inactive
COc1ccc2[nH]c(C(=O)N3CCC(CC(C)(C)O)CC3)cc2c1,Potency,[1],18.6 µM (active)
same,Potency,[2],inactive
Nc1ncc(C(=O)NC2CN(C(=O)C3CC3)C2)c2ccc(-c3cccc(F)c3)nc12,Potency,[1],7.42 µM (active)
same,Potency,[2],inactive
CCc1ccc(C=C2SC(=S)NC2=O)cc1,Potency,[3],inactive
C[C@]12CCC(=O)C=C1CC[C@H]1[C@@H]3CC[C@](O)(C(=O)CO)[C@@]3(C)C[C@H](O)[C@@]12F,Potency,[1],inactive
same,Potency,[2],inactive
